# ClpP mod: qHTS Assay for Activators of ClpP | purified B. subtilis ClpP, FRET peptide cleavage, 20 min | Potency, µM (top dose mostly 57.5 µM) | 1.9% of 340,000 active | AID 651965, 2013; active means well fitted falling curve with a large enough effect; inconclusive means small, poorly fitted or top-dose-only effect; inactive means no such curve, though single readings can be large or run the other way; further: the source files actives as falling curves though it sought activators and does not explain the sign; nearly all actives have a fitted effect of over 65% in size
# Target sequence (P80244 whole entry, looked up): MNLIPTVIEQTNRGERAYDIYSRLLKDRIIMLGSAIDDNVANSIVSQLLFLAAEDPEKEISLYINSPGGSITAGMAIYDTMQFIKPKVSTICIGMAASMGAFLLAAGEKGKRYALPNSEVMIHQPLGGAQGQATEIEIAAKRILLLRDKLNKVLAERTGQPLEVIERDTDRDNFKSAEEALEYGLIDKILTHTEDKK
#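 ClpP 10 microg/mL final, pH 8 Tris/KCl buffer with BSA, glycerol, Tween-20; compound pinned in; FRET-FV substrate; RT 20 min; Ex320/Em430; ΔFRET vs ADEP 5.8 microM, DMSO, no enzyme.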
# IL1B secr inh: qHTS for Inhibitors of Inflammasome Signaling: IL-1-beta AlphaLISA Primary Screen | THP-1 LPS/ATP IL-1B secretion, AlphaLISA, 16 h; stronger effect = lower value | 4.7% of 360,000 active | activity change, % at 57.5 µM; in the data active means activity change below about -50%; inconclusive means mostly about -30% to -49%
#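 Secreted IL-1B measured by AlphaLISA bead assay after 16 h compound exposure of THP-1 cells; compounds (final up to 57.5 uM) added 1 h before LPS (250 ng/mL) and ATP (1.25 mM) stimulation; lower signal means less secretion.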
# DRD3 agonist: qHTS of D3 Dopamine Receptor Agonist: qHTS; D(3) dopamine receptor (Homo sapiens), P35462; D3R DiscoveRx beta-arrestin cells, luminescence, 90 min; max activation, %; 0.58% of 410,000 active; AID 652048, 2013; in the data active means max activation above about 30%
# Target sequence (P35462 whole entry, looked up): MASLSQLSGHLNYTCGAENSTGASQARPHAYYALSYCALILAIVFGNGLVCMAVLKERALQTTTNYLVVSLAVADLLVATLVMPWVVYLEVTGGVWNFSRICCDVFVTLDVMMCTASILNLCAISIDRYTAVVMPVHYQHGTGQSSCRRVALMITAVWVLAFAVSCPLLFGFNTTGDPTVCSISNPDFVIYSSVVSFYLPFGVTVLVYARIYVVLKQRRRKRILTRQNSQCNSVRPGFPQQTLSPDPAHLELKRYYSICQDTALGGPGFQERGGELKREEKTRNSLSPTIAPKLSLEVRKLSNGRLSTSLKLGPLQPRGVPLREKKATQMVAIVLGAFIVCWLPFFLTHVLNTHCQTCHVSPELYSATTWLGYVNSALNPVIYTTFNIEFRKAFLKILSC
#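 Cells at 1500/well, incubated overnight, then treated with pinned compounds (dopamine as control) for 90 min at 37 degrees C. DiscoveRx reagent added for 30 - 60 minutes at room temperature; luminescence read.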
# TDP1 cell CPT: qHTS for Inhibitors of human tyrosyl-DNA phosphodiesterase 1 (TDP1): qHTS in cells in presence of CPT; chicken DT40 Tdp1-/-;hTDP1 cells + 20 nM CPT, ATP luminescence, 48 h; Potency, µM (top dose mostly 46.2 µM), hits mostly inhibitors; 12% of 420,000 active; further: nearly all actives have a fitted effect of over 55% in size
#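 Chicken DT40 Tdp1-/- cells complemented with human TDP1, 400 cells/well, exposed to compounds plus 20 nM camptothecin for at least 48 h at 37 C; viability read as ATP content by CellTiter-Glo luminescence.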
# DRD3 antagonist: qHTS of D3 Dopamine Receptor Antagonist: qHTS; 2.5% of 360,000 active; max response, negative = inhibition, %; AID 652054, 2013; D(3) dopamine receptor (Homo sapiens), P35462; D3R cells, DiscoveRx beta-arrestin luminescence, antagonist mode; stronger effect = lower value; in the data active means max response below about -50%; inconclusive means no clear call, values can overlap the other calls
#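 Cells plated overnight at 1500 cells/well, then exposed to library compounds with dopamine controls for 90 minutes at 37 degrees C. DiscoveRx reagent added for 30–60 minutes at room temperature; luminescence read, quantitative HTS format.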
# DT40 TDP1 no CPT: qHTS for Inhibitors of human tyrosyl-DNA phosphodiesterase 1 (TDP1): qHTS in cells in absence of CPT; Potency, µM (titrated, usually from 46.2 µM), hits mostly inhibitors; 15% of 420,000 active; AID 686978, 2013; DT40 Tdp1-/- hTDP1 cells, no CPT, ATP luminescence, 48 h; further: nearly all actives have a fitted effect of over 55% in size
#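 Growth of hTDP1-complemented DT40 Tdp1-knockout cells is measured by ATP luminescence after at least 48 hr compound exposure at 37 °C, with DMSO substituting for the 20 nM CPT used in the parallel screen.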
# Hits are given with their value; i = inactive; ? = inconclusive; nt = no result shown. Only some compounds are listed: those with a hit (about 21% of all), similar ones and a draw of the others. Unless noted, the call rests on the fitted dose curve; in most records, active means well fitted inhibition curve with a large enough effect; inconclusive means small, poorly fitted or top-dose-only effect; inactive means flat fitted curve, though single readings scatter.
SMILES,ClpP mod,IL1B secr inh,DRD3 agonist,TDP1 cell CPT,DRD3 antagonist,DT40 TDP1 no CPT
COC(=O)C(C(=O)OC)c1ncccc1NS(=O)(=O)c1ccc(C)cc1,i,i,i,i,i,i
CCc1ccc(N2CCN(CCNC(=O)Nc3ccc(OC)cc3)CC2)cc1,i,i,i,i,i,?
Cc1ccc(NC(=O)N2CC3CCCN3c3ccccc32)cc1Cl (centres undefined),i,nt,i,?,nt,16.4µM
Cc1ccc(C(=O)OC2=C(C(=O)c3ccccc3)N(C)S(=O)(=O)c3ccccc32)cc1,i,nt,i,?,nt,?
Cc1ccc(C(=O)OCC(=O)Nc2cc(C(C)(C)C)nn2-c2ccccc2)c(O)c1,i,i,i,?,i,?
COc1ccc(Nc2c[nH]c(=O)[nH]c2=O)cc1,i,i,i,i,i,i
Cc1ccc(S(=O)(=O)c2nnn3c2nc(NC(C)C)c2sccc23)cc1,i,nt,i,i,nt,i
O=c1[nH]nnc2c1cnn2-c1ccccc1,i,i,i,i,i,i
COc1cc(C(=O)Nc2c(C)cc(C)cc2C)c(Br)c(OC)c1OC,nt,i,i,i,i,?
COCc1nnc(NC(=O)c2cc(OC)c(OC)c(OC)c2)s1,i,nt,i,i,nt,i
Cc1nc(N2CCN(C(=O)c3ccco3)CC2)c(C#N)c2c1CCCC2,nt,-84,i,i,i,?
C[C@H](O)[C@@H]1C(=O)N2CCc3ccc(-c4ccccc4)cc3[C@@H]2C[C@@H]1N(C)C(=O)c1ccc(C#N)cc1,i,i,i,?,i,?
CCc1n[nH]c(=S)n1/N=C/c1c(O)ccc2ccccc12,i,i,i,i,i,i
COc1cccc(CSc2nc3cc4c(cc3cc2C)OCCO4)c1,?,i,i,?,i,29µM
Cc1cccc(OCc2nc(C#N)c(N3CCCC3)o2)c1,i,-55,i,i,i,i
CCN(CC(=O)NCc1ccc(F)cc1)C(=O)c1ccc(Cl)cc1,i,i,i,i,i,i
O=C(CCc1ccccc1)Nc1nc2c(F)cc(F)cc2s1,nt,i,i,?,i,13µM
CN(C)CCC(=O)N1c2ccccc2Sc2ccc(Cl)cc21,nt,-59,i,i,i,i
O=C(C1CC(=O)N(c2ccc3c(c2)OCCO3)C1)N1CCN(c2cccc(C(F)(F)F)c2)CC1 (centres undefined),i,i,i,?,i,23µM
CCOc1ccccc1NC(=O)C(=O)/C=C(\O)c1cc(OC)ccc1OC,i,i,i,5.8µM,-52.8,5.17µM
Cc1cc(C(=O)Nc2ccc(N3CCCC3)c(Cl)c2)ccc1[N+](=O)[O-],nt,nt,i,?,i,18.4µM
Cc1cc(OCC(=O)Nc2cc(-c3nc4ccccc4[nH]3)ccc2C)ccc1Cl,i,nt,i,15µM,nt,7.3µM
CCCCNC(=O)C1(C)CCCCN1C(=O)c1cccs1 (centres undefined),i,i,i,?,i,i
CCN(CC)S(=O)(=O)c1ccc2nc(NC(=O)c3ccccc3OC)sc2c1,i,nt,i,?,nt,5.17µM
Cc1cccc(N2CCN(S(=O)(=O)c3ccc4oc(=O)c5ncn(C)c5c4c3)CC2)c1C,i,nt,i,?,nt,16µM
SMILES,ClpP mod,IL1B secr inh,DRD3 agonist,TDP1 cell CPT,DRD3 antagonist,DT40 TDP1 no CPT
CSc1nc(N)nc2c1ncn2CC(=O)NCc1ccc2[nH]ccc2c1,i,i,47.6,?,i,?
Cc1ccc(/C=C/c2nc3ccccc3c(=O)[nH]2)cc1,?,i,i,?,i,?
CC(=O)N1c2ccc(S(=O)(=O)NCC3CCC(C(=O)Nc4cccc(C)n4)CC3)cc2CC1C (centres undefined),i,i,i,26µM,i,18µM
Cc1cc2nc(-c3ccc(NC(=O)C(C)C)cc3)oc2cc1C,i,i,i,i,i,i
CC(=O)Nc1ccc(C(=O)Nc2nc(-c3ccccn3)cs2)cc1,i,i,i,16µM,-56,15µM
Cc1ccc(NC(=O)c2cnn3c(C(F)F)cc(-c4ccccc4)nc23)c(C)c1,i,nt,i,i,nt,18µM
Nc1c(C(=O)Nc2ccc(F)cc2)sc2nc(-c3ccco3)ccc12,i,i,i,?,i,?
O=C(c1ccc2c(=O)n(Cc3ccccc3)c(=S)[nH]c2c1)N1CCCC1,nt,i,i,i,i,?
COc1cc(C(=O)Nc2ccc(-c3nnc(-c4ccco4)o3)cc2)cc(OC)c1OC,i,i,i,?,i,?
COc1ccc(N2CCN(C(=O)CSc3c4c(nc5ccc(Cl)cc35)CCCC4)CC2)cc1,i,nt,i,21µM,nt,15µM
O=C(NC1CCCCC1)c1cc(Cl)ccc1[N+](=O)[O-],28µM,i,i,i,i,i
COc1cccc(OCC(O)CN2CCC(Cc3ccccc3)CC2)c1 (centres undefined),i,?,i,?,i,18µM
CCOC(=O)C1=C(C)NC(=S)N(C(C)=O)C1c1ccc(OC)c(OC)c1 (centres undefined),nt,i,i,i,i,i
CCN(CC)C(=O)c1cn(CCC#N)nc1-c1ccc2ccccc2c1,i,i,i,i,i,i
O=C(CCC1CCCN(C(=O)c2ccc3c(c2)OCCO3)C1)NCc1ccccc1F (centres undefined),i,i,i,i,i,i
CC(C)(C)OC(=O)N1CCC(NC(=O)c2nc[nH]c2C(=O)NCc2ccccc2)CC1,i,i,i,?,i,23µM
CC(=O)c1ccc(NC(=O)C2CCCN(S(=O)(=O)c3cn(C)cn3)C2)cc1 (centres undefined),i,nt,i,i,nt,i
Cc1ccc(S(=O)(=O)c2c(C)nn(-c3ccccc3)c2OC(=O)c2ccccc2F)cc1,i,nt,i,i,nt,?
Nc1ccc2c(c1)C(=O)C(=O)c1ccccc1-2,i,-122,i,0.65µM,i,0.92µM
Cc1cc(NC(=O)CSc2nnc3ccccn23)no1,i,i,i,i,i,i
COc1ccc2cc1Oc1ccc(cc1)C[C@H]1c3c(cc(OC)c4c3Oc3c(ccc5c3[C@H](C2)N(C)CC5)O4)CCN1C,i,i,i,5.8µM,i,5.17µM
COc1ccc(-c2nnc(N3CCCCC3)c3ccccc23)cc1,i,-66,i,23µM,i,18µM

# Screening results as filed in PubChem BioAssay.
